# Compound activity (PubChem BioAssay)
# Pf apPOL block = Pf-apPOL DNA polymerase inhibition. Recombinant Pf-apPOL, molecular beacon fluorescence, 1.5 h. inhibition, % at 10 µM. 0.25% of 210,000 active. AID 1794808
# mHTT-CaM PPI inh = mHTT-calmodulin interaction abrogation | inhibition, % at 15 µM | AID 1671202 | AlphaScreen His-mHTT/GST-CaM binding, luminescence | 3.6% of 190,000 active | P42858;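 also: 0% = both proteins with DMSO and 100% = one protein alone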
# * hit, by the source's call; / = not tested or not shown. This is one part of a sample in which hits are shown more often than they occur. Rule as the data show it: active = inhibition above about 50%; inactive = the rest.
SMILES,Pf apPOL block,mHTT-CaM PPI inh
Cc1ccc2ncn(C3CCN(C(=O)C(C)Oc4ccccc4)CC3)c2c1 (configuration not stated),-4,9
O=[N+]([O-])c1ccc(S(=O)(=O)c2ccccc2)c(Cl)c1,19,/
Cc1ccccc1-n1nc2c(c1NC(=O)C1CCCCC1)CS(=O)C2 (configuration not stated),-3,2
O=C(/C=C/c1ccccc1)NC(NC1CCCCC1)C(Cl)(Cl)Cl (configuration not stated),112*,-4
O=C(Nc1ncc2c(n1)CC(c1ccco1)CC2=O)c1ccccc1 (configuration not stated),-11,4
O=[N+]([O-])c1ccc(N2CCN(Cc3ccccc3)CC2)cc1NC1CC1,-7,27
CC1CN=C2C=C(N3CCN(C(=O)NCc4ccco4)CC3)N=CN21 (configuration not stated),-2,6
O=C1NCCN(Cc2ccccc2)C1=O,-6,-1
CN(C)S(=O)(=O)c1ccc(C(=O)N2CCCC(c3nnc(-c4cccs4)o3)C2)cc1 (configuration not stated),-6,-12
COc1ccc(NC(=O)[C@@H]2CC=C[C@@H]3CCN(Cc4ccccc4)C(=O)[C@@H]32)cc1,-4,2
O=C(Nc1ccc2oc(-c3ccccc3Cl)nc2c1)c1cncc(Br)c1,-22,-8
O=C(O)c1cccc(S(=O)(=O)N2CCCCCC2)c1,-3,-15
Cc1cc(I)cc2c1NC(C(=O)O)C1CC=CC21 (configuration not stated),1,-1
CCC(Oc1cccc(Br)c1)C(=O)NN (configuration not stated),-4,-4
Cc1cc2c(cc(C(=O)N3CCN(C)CC3)n2Cc2cccc(F)c2)s1,-2,56*
O=C(CSc1ccncc1)N1CCc2cc(-c3ccno3)ccc21,-6,7
O=C(O)c1cccc2c1NC(c1ccccc1[N+](=O)[O-])C1CC=CC21 (configuration not stated),-9,92*
Cc1cc(C)n2nc(SCc3ccc(F)cc3Cl)nc2n1,-9,52*
O=[N+]([O-])c1cc(C(F)(F)F)ccc1N1CCc2ccccc21,1,95*
COc1ccc(-c2n[nH]c3c2C(c2ccc(OC)cc2)N(c2ccccc2)C3=O)cc1 (configuration not stated),-2,43
COCOCCn1cc(CN2CCS(=O)(=O)N(Cc3ccc(-c4ccccc4)cc3)C(C(C)C)C2=O)nn1 (configuration not stated),-22,54*
COc1cc(C)c(CN2CCc3c([nH]c4ccccc34)C2)cc1C,-7,100*
CN(C)CCNC(=O)C1CCN(c2nc3ccc(-c4ccsc4)nc3s2)CC1,4,66*
CC1C(=O)C(C)C(c2ccc(N(C)C)cc2)NC1c1ccc(N(C)C)cc1 (configuration not stated),-81,77*
COc1ccccc1C(=O)NCC1(c2ccccc2)CCCOCC1 (configuration not stated),1,13
SMILES,Pf apPOL block,mHTT-CaM PPI inh
COc1cccc(C2Sc3ccccc3NC3=C2C(=O)c2ccccc23)c1OC (configuration not stated),0,58*
O=C(Nc1nnc(-c2ccno2)o1)c1ccc2c(c1)OCO2,40,96*
C#CC(C)(CC)OC(=O)NC(=O)c1ccccc1Cl (configuration not stated),-4,/
Cc1ccc(NC(=O)CN(C)S(=O)(=O)c2ccc3[nH]c4c(c3c2)CCCC4)nc1,-2,43
O=[N+]([O-])c1ccccc1-c1ccc(CN2CCN(c3ccccc3F)CC2)o1,-4,23
Nc1ccc2nc(-c3ccccc3Br)[nH]c2c1,8,57*
C=CCSc1nnc2c(n1)OC(c1ccc(OC)cc1)N(C(C)=O)c1ccccc1-2 (configuration not stated),2,37
CC1CCN(CCCNc2ccc(-c3nc(-c4ccc(F)cc4)no3)cn2)CC1,-4,35
Cc1ccc(C(=O)Nc2c3c(nn2-c2ccccc2C)CSC3)cc1C,-4,62*
CCOc1cccc2nnc(NC(=O)c3ccc(C)cc3)n12,31,51*
Cc1ccc(CNC(=O)C2(c3ccc(NC(=O)C(C)C)cc3)CCC2)cc1C,-3,4
CC1CCN(Cn2nc(-c3ccco3)n(C)c2=S)CC1,/,-8
Cc1ccc(N=Cc2nc(-c3ccc(Cl)cc3)oc2O)cc1Cl,0,0
COc1cccc(NC(=O)c2ccc(Br)o2)c1,-11,-5
COc1ccccc1N1CCN(C2CCN(C(C)C)CC2)CC1,-4,-2
CCOc1cccc2c1OC(c1cc(OC)c(OC)c(OC)c1)N1N=C(c3ccco3)CC21 (configuration not stated),-20,47
O=C(Nc1nnc2ccccn12)c1ccccc1C(F)(F)F,-8,10
Cc1cccc(CNC(=O)c2nn(C)c3c2CN(C(=O)c2cccc(C)c2)CC3)c1,-7,74*
COc1ccccc1Nc1ncc2c(n1)CCN(Cc1cc(OC)c(OC)c(OC)c1)C2,-2,-5
O=c1/c(=C/c2ccccc2O)sc2n1CN(c1ccc(F)cc1)CN=2,-1,36
CC1CCC2(CC1)SCC(=O)N2c1ccc(Br)cc1 (configuration not stated),13,2
O=C(c1ccc(Cl)c(Cl)c1)N1CCN(c2ccc(F)cc2[N+](=O)[O-])CC1,-19,53*
CC1(C)OC2OC(C(=O)Oc3ccc([N+](=O)[O-])cc3)C3OC(C)(C)OC3C2O1 (configuration not stated),-6,16
